Consider eight molecules from PubChem BioAssay (EPA / NIEHS).

Experiment [1] can be described thus: Tanguay_ZF_120hpf_AXIS_legacy: (Legacy) Oregon State University Tanguay Lab 120 Hour Post-fertilization zebrafish Assay for Body Axis Malformation (AID 2283635).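 On AC50: potency for an increased fraction of larvae scored with body axis malformation.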 The procedure, abridged:
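Each dechorionated embryo was exposed alone from 6 hpf, with DMSO at 0.64% (vol/vol) and trimethyltin chloride 5 uM as positive control. Axis malformation was recorded at 120 hpf unless the embryo had died.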

Experiment [2] is described as follows: Tanguay_ZF_120hpf_EYE_legacy: (Legacy) Oregon State University Tanguay Lab 120 Hour Post-fertilization zebrafish Assay for Eye Malformation (AID 2283636).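 Further: binary presence or absence of eye malformation scored by brightfield in 120 hpf larvae.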 The method in brief: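 Static waterborne exposure of dechorionated zebrafish embryos (strain Tropical 5D), 6 to 120 hpf, sealed plates at 28C, 0.64% DMSO vehicle. Eye malformation is scored as a binary endpoint, with gain of signal analysed relative to DMSO.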

The nature of experiment [3]: Tanguay_ZF_120hpf_SNOU_legacy: (Legacy) Oregon State University Tanguay Lab 120 Hour Post-fertilization zebrafish Assay for Snout Malformation (AID 2283637). The method in brief: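 Dechorionated zebrafish, individually housed from 6 hpf in covered, sealed wells at 28C with 0.64% DMSO vehicle, were examined at 120 hpf for snout malformation. Responses were binary and analysed positive-direction relative to DMSO.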

Experiment [4] can be described thus: Tanguay_ZF_120hpf_OTIC_legacy: (Legacy) Oregon State University Tanguay Lab 120 Hour Post-fertilization zebrafish Assay for Otic Vesicle Malformation (AID 2283639). The method in brief:
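Brightfield scoring at 120 hpf, binary present/absent; DMSO negative control, 5uM trimethyltin chloride positive control. Static exposure at 28C, final DMSO 0.64% (vol/vol). Dead embryos not scored for malformation.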

Experiment [5] in a line: Tanguay_ZF_120hpf_PE_legacy: (Legacy) Oregon State University Tanguay Lab 120 Hour Post-fertilization zebrafish Assay for Pericardial Edema (AID 2283640).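 On AC50: potency for increased incidence of pericardial edema versus DMSO baseline.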 The method in brief:
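Zebrafish larvae are exposed from early development to 120 hpf at 28C, with 0.64% DMSO final. Each surviving larva receives a yes/no pericardial edema call by brightfield imaging, analysed relative to the DMSO baseline.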

Experiment [6] can be described thus: Tanguay_ZF_120hpf_BRAI_legacy: (Legacy) Oregon State University Tanguay Lab 120 Hour Post-fertilization zebrafish Assay for Brain Malformation (AID 2283641). The procedure, abridged:
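Static exposure of staged wild-type embryos until 120 hpf, kept at 28C with light excluded and final DMSO of 0.64% (vol/vol). Presence or absence of brain malformation was noted under brightfield; mortality precluded scoring.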

The nature of experiment [7]: Tanguay_ZF_120hpf_SOMI_legacy: (Legacy) Oregon State University Tanguay Lab 120 Hour Post-fertilization zebrafish Assay for Somite Malformation (AID 2283647). The method in brief: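 Somitogenesis defects are recorded as binary calls in whole larvae at 120 hpf after continuous static chemical exposure starting at 6 hpf in dechorionated 5D embryos. DMSO serves as negative control and baseline.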

Experiment [8] can be described thus: Tanguay_ZF_120hpf_PFIN_legacy: (Legacy) Oregon State University Tanguay Lab 120 Hour Post-fertilization zebrafish Assay for Pectoral Fin Malformation (AID 2283648).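 Further: each larva judged yes or no for fin defect by brightfield with dead larvae skipped.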 The procedure, abridged: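 Scoring of pectoral fin malformation was binary, made at 120 hpf on larvae exposed statically from 6 hpf after enzymatic chorion removal. Activity was fitted upward relative to DMSO controls at 0.64% (vol/vol).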

Experiment [9] in a line: Tanguay_ZF_120hpf_PIG_legacy: (Legacy) Oregon State University Tanguay Lab 120 Hour Post-fertilization zebrafish Assay for Pigmentation Malformation (AID 2283650). The method in brief: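 Endpoint is incidence of abnormal pigmentation at 120 hpf in dechorionated 5D zebrafish exposed singly from 6 hpf at 28C, DMSO vehicle at 0.64%. Embryos dying by 24 or 120 hpf are excluded from scoring.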

Experiment [10] in a line: Tanguay_ZF_120hpf_SWIM_legacy: (Legacy) Oregon State University Tanguay Lab 120 Hour Post-fertilization zebrafish Assay for Swim Bladder Malformation (AID 2283654).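 Further: swim bladder malformation in each larva scored yes or no under brightfield.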 The procedure, abridged: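 Static waterborne exposure of single dechorionated Tropical 5D zebrafish embryos, 6–120 hpf, 28C, 0.64% DMSO final. Read-out: swim bladder malformation, present/absent, relative to DMSO negative control; trimethyltin chloride 5uM served as positive control.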

Experiment [11] is described as follows: Tanguay_ZF_120hpf_NC_legacy: (Legacy) Oregon State University Tanguay Lab 120 Hour Post-fertilization zebrafish Assay for Notochord and Tail Malformation (AID 2283656). The procedure, abridged:
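Binary notochord-distortion calls, made by brightfield inspection, form the read-out; activity is fitted in the positive direction against DMSO. Exposure ran statically from 6 to 120 hpf at 28C with 0.64% DMSO.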

The nature of experiment [12]: Tanguay_ZF_120hpf_JAW_legacy: (Legacy) Oregon State University Tanguay Lab 120 Hour Post-fertilization zebrafish Assay for Jaw Malformation (AID 2283638). The method in brief:
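Wild-type 5D embryos, chorion removed at 4 hpf, dosed singly from 6 hpf; 28C static, sealed, foil-covered, to 120 hpf. Endpoint: jaw defect yes/no (brightfield); mortality excludes scoring.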

Experiment [13] in a line: Tanguay_ZF_120hpf_CFIN_legacy: (Legacy) Oregon State University Tanguay Lab 120 Hour Post-fertilization zebrafish Assay for Caudal Fin Malformation (AID 2283649). The method in brief: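 Single dechorionated 5D wild-type embryos are dosed at 6 hpf (final DMSO 0.64%) and held statically at 28C. Caudal fin malformation is recorded as present or absent at 120 hpf under brightfield, excluding dead embryos.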

A short description of experiment [14]: Tanguay_ZF_120hpf_CIRC_legacy: (Legacy) Oregon State University Tanguay Lab 120 Hour Post-fertilization zebrafish Assay for Circulatory Malformation (AID 2283651). The procedure, abridged:
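Static exposure, 6–120 hpf, 28C, sealed and dark; one dechorionated 5D embryo/well; DMSO 0.64% v/v final. Binary circulation endpoint by brightfield; dead embryos not scored.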

The nature of experiment [15]: Tanguay_ZF_120hpf_TRUN_legacy: (Legacy) Oregon State University Tanguay Lab 120 Hour Post-fertilization zebrafish Assay for Truncated Body (AID 2283655). The procedure, abridged: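 Single dechorionated zebrafish embryos received test chemical from 6 hpf in 0.64% DMSO, kept at 28C. At 120 hpf, brightfield inspection noted any truncated body.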

Records with an inconclusive call do not appear. Activity calls are given as the source filed them. How the source made its calls: active means hit-call score of the fitted dose curve at least 0.9, where 1 is the maximum; inconclusive means response in the unintended direction; inactive means score below 0.9.

As to `CC(C)CC(C)O` (stereo not given), the result in [1], in [2], in experiment [3], in [4], in experiment [5] and in experiment [6] was inactive. The call in experiment [7], in experiment [8], in experiment [9], in [10] and in experiment [11] was inactive.

For `OCc1ccccc1`, the molecule was called inactive in experiment [1], in experiment [2], in [3], in experiment [12], in experiment [4] and in experiment [5]. Also, the molecule was classed as inactive in experiment [6], in [7], in experiment [8], in experiment [13], in experiment [9] and in [14]. Moreover, the result in experiment [10] and in experiment [11] was inactive.

As to `Cc1ncc([C@@H](CCCCCCc2ccc3c(n2)NCCC3)CC(=O)O)cn1`, the result in experiment [1], in [2], in experiment [3], in experiment [12], in experiment [4] and in [5] was inactive. Also, the call in experiment [6], in [7], in experiment [13], in experiment [9], in experiment [14] and in [10] was inactive. The molecule was called inactive in experiment [11].

The AC50 is the concentration giving half of the maximal activity seen. `COc1cc(C(C)C)c2c(c1)S(=O)(=O)N(COc1cc(=O)n3cccc(OCCN4CCCCC4)c3n1)C2=O`: the AC50 in experiment [1] is 32.4 µM (active); in [3] it was 24.6 µM (active); in [4] it was 15.3 µM (active); in experiment [5] it was 20 µM (active). Moreover, the result in experiment [2], in experiment [6], in experiment [7], in [8], in experiment [13] and in experiment [14] was inactive. Besides, the outcome in experiment [10], in [15] and in experiment [11] was inactive.

With `C[C@]12C=CC(=O)C=C1CC[C@H]1[C@@H]3C[C@@H](O)[C@](O)(C(=O)CO)[C@@]3(C)C[C@H](O)[C@@]12F`, the result in [1], in [2], in [3], in [4], in [5] and in experiment [6] was inactive. For the same molecule, the molecule was called inactive in experiment [7], in experiment [8], in [13], in experiment [9], in experiment [10] and in experiment [11].

Regarding `c1ccc2ncccc2c1`, the call in [1], in [2], in experiment [3], in experiment [4], in experiment [5] and in experiment [6] was inactive. In addition, the result in experiment [7], in experiment [8], in experiment [13], in experiment [9], in experiment [14] and in experiment [10] was inactive. Also, the outcome in experiment [11] was inactive.

For `O=S(=O)(O)c1ccc(N=Nc2c(O)ccc3cc(S(=O)(=O)O)ccc23)cc1`, the outcome in [1], in experiment [2], in [3], in [4], in experiment [5] and in experiment [6] was inactive. Moreover, the result in [7], in experiment [8], in [9], in [14], in experiment [10] and in experiment [11] was inactive.

Take `CCOc1ccc2[nH]cc(C(=O)NCc3ccccc3)c(=O)c2n1`: the molecule was classed as inactive in experiment [1], in experiment [2], in [3], in [4], in experiment [5] and in experiment [6]. For the same molecule, the result in experiment [7], in experiment [8], in [13], in [9], in experiment [14] and in experiment [11] was inactive.
